Inconclusive results are not listed. Activity calls are given as the source filed them. The calls were made as follows, unless noted: active = hit-call score of the fitted dose curve at least 0.9, where 1 is the maximum; inactive = score below 0.9.

Usually AC50 stands for the concentration giving half of the maximal activity seen.

Assay [1] in a line: APR_HepG2_CellCycleArrest_1hr: Apredica 1-hour HepG2 Assay for Cell Cycle Arrest (AID 2282666). The note with it: high-content imaging, actives raise or lower the signal. A digest of the protocol:
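HepG2 cells exposed for 1 h to 0.39–200 uM compound (0.5% DMSO). Fixed, Hoechst-stained nuclei imaged by ArrayScan; DNA content quantified by Cell Cycle analysis; bidirectional fit against DMSO.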

The nature of assay [2]: ACEA_ER_80hr: ACEA Biosciences xCELLigence Real-Time Cell Analysis on Estrogen Receptor Agonism for Proliferation (AID 2282667; active = hit-call score of the fitted dose curve at least 0.9, where 1 is the maximum). As to conditions: T47D proliferation, impedance (xCELLigence), 80 h. A digest of the protocol:
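Real-time impedance growth kinetics of human T-47D breast cells read 80 h after dosing, gain-of-signal fitted relative to DMSO. Compounds: 1:4 serial series, top final concentration 100 uM, n = 2.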

A short description of assay [3]: APR_HepG2_CellLoss_1hr: Apredica 1-hour HepG2 Assay for Cell Loss (AID 2282668).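 Also: curves fitted both ways against DMSO so gain or loss of cells counts.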 The note with it: high-content imaging. The method, boiled down: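 HepG2 cells were treated for 1 h with compound at 0.39–200 uM, in duplicate, in 0.5% DMSO. After formaldehyde fixation, Hoechst 33342-stained nuclei were imaged on an ArrayScan to count cells. Data were fitted bidirectionally versus DMSO.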

Assay [4] is described as follows: APR_HepG2_MicrotubuleCSK_1hr: Apredica 1-hour HepG2 Assay for Microtubule CSK Stabilty (AID 2282669). As to conditions: HepG2 microtubule cytoskeleton imaging, actives raise or lower the signal. The method, boiled down:
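HepG2 cells exposed 1 h to 0.39–200 uM compound (0.5% DMSO, duplicates), then formaldehyde-fixed, permeabilized and immunostained for alpha-tubulin with Hoechst nuclei. Imaged by ArrayScan high-content analysis; bidirectional fit versus DMSO.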

Assay [5] in a line: APR_HepG2_p53Act_1hr: Apredica 1-hour HepG2 Assay for p53 Activation (AID 2282671). The note with it: high-content imaging, actives raise or lower the signal. A digest of the protocol: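 HepG2 cells treated 1 h with compound at 0.39–200 uM (10 concentrations, duplicate) in 0.5% DMSO. Formaldehyde-fixed, permeabilised cells immunostained for p53 with Hoechst 33342; high-content imaging, bidirectional fit versus DMSO.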

Assay [6] is described as follows: APR_HepG2_MitoticArrest_1hr: Apredica 1-hour HepG2 Assay for Mitotic Arrest (AID 2282672). The note with it: high-content imaging, actives raise or lower the signal. The method, boiled down: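 HepG2 cells exposed 1 hr to compounds at 0.39–200 uM (0.5% v/v DMSO final), then fixed in 3.7% formaldehyde and immunostained for phospho-histone H3 with Hoechst 33342. Mitotic arrest scored by automated fluorescence imaging, fitted bidirectionally versus DMSO.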

A short description of assay [7]: APR_HepG2_P-H2AX_1hr: Apredica 1-hour HepG2 Assay for H2AX Phosphorylation (AID 2282673). The note with it: high-content imaging, actives raise or lower the signal. A digest of the protocol: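 HepG2 dosed 1 hr at 0.39-200 uM (0.5% DMSO final), duplicate. Fixed in 3.7% formaldehyde, Triton permeabilized, immunostained for phospho-histone H2A.x (1:200) with Hoechst 33342; ArrayScan 20x imaging, bidirectional fit vs DMSO.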

A short description of assay [8]: APR_HepG2_CellCycleArrest_24hr: Apredica 24-hour HepG2 Assay for Cell Cycle Arrest (AID 2282905).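 Also: cell cycle arrest scored as ratio of 2N to 4N nuclear DNA content.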 The note with it: imaging, actives raise or lower the signal. The method, boiled down: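 Cell cycle arrest is scored from nuclear DNA content measured by high-content imaging of Hoechst 33342-stained HepG2 cells following 24-hour treatment at ten concentrations up to 200 uM, with DMSO as baseline.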

A short description of assay [9]: APR_HepG2_StressKinase_1hr: Apredica 1-hour HepG2 Assay for Stress Kinase (AID 2282906). As to conditions: HepG2 stress kinase (phospho-c-Jun) imaging, actives raise or lower the signal. A digest of the protocol:
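HepG2 cells dosed 0.39-200 uM (0.5% DMSO) for 1 h, then formaldehyde-fixed. Stress kinase read by phospho-c-Jun immunofluorescence using high-content imaging; bidirectional fit vs DMSO.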

Assay [10] is described as follows: APR_HepG2_NuclearSize_24hr: Apredica 24-hour HepG2 Assay for Nuclear Size (AID 2282907). The note with it: high-content imaging, actives raise or lower the signal. The method, boiled down:
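Compounds in DMSO (final 0.5%) were added to human HepG2 hepatoma cells at ten concentrations up to 200 uM for 24 hr. Fixed nuclei were stained with Hoechst 33342, and nuclear diameter was quantified from automated images.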

A short description of assay [11]: APR_HepG2_CellLoss_24hr: Apredica 24-hour HepG2 Assay for Cell Loss (AID 2282908).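 As to AC50: fit in both directions so a hit may be cell loss or gain.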 As to conditions: high-content imaging. The method, boiled down: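 Cell number is quantified by fluorescence imaging of Hoechst 33342-stained nuclei following dosing at 0.39–200 uM in 0.5% DMSO. Curves are fitted in both directions from the DMSO baseline.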
Assay [12] in a line: APR_HepG2_MicrotubuleCSK_24hr: Apredica 24-hour HepG2 Assay for Microtubule CSK Stabilty (AID 2282909). As to conditions: HepG2 microtubule cytoskeleton imaging, actives raise or lower the signal. The method, boiled down:
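Steps: dose HepG2 for 24 h (0.39–200 uM, 0.5% DMSO); fix 30 min in 3.7% formaldehyde at room temperature; permeabilize; stain alpha-tubulin 60 min; image microtubule cytoskeleton at 20x. Signal change fitted in both directions relative to DMSO.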

Assay [13] is described as follows: APR_HepG2_MitoticArrest_24hr: Apredica 24-hour HepG2 Assay for Mitotic Arrest (AID 2282910). As to conditions: high-content imaging, actives raise or lower the signal. The method, boiled down:
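Compounds are dosed onto HepG2 cells across ten concentrations up to 200 uM for 24 hr. Cells are then fixed in 3.7% formaldehyde, permeabilised, and labelled for phospho-histone H3 and nuclei; images are scored by cell cycle analysis and fitted bidirectionally relative to DMSO.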

The nature of assay [14]: APR_HepG2_MitoMembPot_24hr: Apredica 24-hour HepG2 Assay for Mitochondrial Membrane Potential (AID 2282911). The note with it: imaging, actives raise or lower the signal. A digest of the protocol: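 Mitochondrial membrane potential imaged via MitoTracker Red CMXRos (250 nM, 30 min pre-fixation) in fixed HepG2 cells with Hoechst nuclear identification. Ten concentrations 0.39–200 uM, 24 h treatment, 0.5% DMSO; CCCP as positive control.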

Assay [15] in a line: APR_HepG2_MitoMass_24hr: Apredica 24-hour HepG2 Assay for Mitochondrial Mass (AID 2282912). The note with it: high-content imaging, actives raise or lower the signal. The method, boiled down:
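The liver line HepG2 was dosed in duplicate across a 0.39–200 uM series, with final DMSO held at 0.5% v/v, and harvested at 24 hr. High-content imaging measured mitochondrial dye staining.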

Assay [16] is described as follows: APR_HepG2_p53Act_24hr: Apredica 24-hour HepG2 Assay for p53 Activation (AID 2282913).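 Also: p53 protein immunofluorescence averaged per cell in HepG2 with Hoechst nuclei.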 The note with it: high-content imaging, actives raise or lower the signal. A digest of the protocol:
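Fluorescence imaging of formaldehyde-fixed HepG2 cells labelled for p53 and with Hoechst, 24 h after dosing (0.39–200 uM, duplicate wells, 0.5% v/v DMSO). Signal fitted in both directions relative to DMSO.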

Assay [17] is described as follows: APR_HepG2_MitoMass_1hr: Apredica 1-hour HepG2 Assay for Mitochondrial Mass (AID 2282674). As to conditions: high-content imaging, actives raise or lower the signal. The method, boiled down:
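HepG2 cells dosed 1 hr with 0.39-200 uM compound (0.5% DMSO), duplicate wells. Mitochondria stained with 250 nM MitoTracker Red CMXRos for 30 min before formaldehyde fixation, imaged at 20x by ArrayScan; bidirectional fit versus DMSO.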

The nature of assay [18]: APR_HepG2_MitoMembPot_1hr: Apredica 1-hour HepG2 Assay for Mitochondrial Membrane Potential (AID 2282675). As to conditions: imaging, actives raise or lower the signal. The method, boiled down:
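HepG2 cells dosed 1 hour with 0.39–200 uM compound in duplicate, 0.5% DMSO final. MitoTracker Red CMXRos (250 nM, 30 min) loaded before formaldehyde fixation; fluorescence quantified by high-content imaging, bidirectional fitting versus DMSO.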

Assay [19] in a line: APR_HepG2_NuclearSize_1hr: Apredica 1-hour HepG2 Assay for Nuclear Size (AID 2282670). As to conditions: high-content imaging, actives raise or lower the signal. The method, boiled down:
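HepG2 cells dosed 1 hr with 0.39–200 uM compound (0.5% DMSO), formaldehyde-fixed, Hoechst 33342-stained and imaged at 20x; nuclear diameter from nuclear stain, fitted bidirectionally against DMSO.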

On to `N#CN=C1SCCN1Cc1ccc(Cl)nc1`, for which the outcome in [1], in assay [2], in assay [3], in [4], in [5] and in assay [6] was inactive. For the same compound, the call in assay [7], in [8], in [9], in [10], in assay [11] and in assay [12] was inactive. In addition, the compound was called inactive in assay [13], in assay [14], in [15] and in assay [16].
With `COP(=S)(OC)Oc1ccc([N+](=O)[O-])c(C)c1`, the outcome in assay [1], in [2], in assay [3], in assay [4], in assay [5] and in assay [6] was inactive. Further, the call in assay [7], in [8], in assay [9], in assay [10], in assay [11] and in assay [12] was inactive. Besides, the compound was called inactive in assay [13], in assay [14] and in [16].
Take `CCOc1nc(C(Cl)(Cl)Cl)ns1`: the result in assay [1], in assay [2], in [3], in assay [4], in [5] and in assay [6] was inactive. Moreover, the call in assay [7], in assay [17], in [18], in assay [8], in [10] and in [11] was inactive. The compound was called inactive in [12], in assay [13], in assay [14] and in assay [16].
Consider `CCOP(=S)(OCC)Oc1nc(Cl)n(C(C)C)n1`, for which the outcome in assay [1], in assay [2], in assay [3], in assay [4], in [5] and in assay [6] was inactive. Besides, the result in assay [7], in assay [17], in assay [18], in assay [8], in [9] and in assay [10] was inactive. Also, the call in assay [11], in assay [12], in assay [13], in assay [14] and in assay [16] was inactive.
For the compound `CC(C)N1C(=O)N(c2ccccc2)CSC1=NC(C)(C)C`, the result in [1], in [2], in assay [3], in [4], in [5] and in assay [6] was inactive. Also, the result in assay [7], in assay [9], in assay [10], in [14], in [15] and in assay [16] was inactive. Also, the AC50 was 114 µM (active) in assay [18]; 97.8 µM (active) in [8]; 115 µM (active) in assay [11]; 76.6 µM (active) in assay [12]; 114 µM (active) in [13].
Consider `CCOP(=O)(OCC)Oc1nc(Cl)c(Cl)cc1Cl`, for which the compound was classed as inactive in [1], in assay [2], in assay [3], in assay [4], in assay [19] and in assay [5]. Moreover, the compound was called inactive in [6], in assay [7], in assay [17], in assay [18], in [8] and in [9]. The compound was classed as inactive in assay [10], in [11], in [12], in assay [13], in assay [14] and in assay [15]. For the same compound, the compound was classed as inactive in assay [16].
Take `O=C1C2CC=CCC2C(=O)N1SC(Cl)(Cl)Cl` (stereo not given): the result in assay [1], in assay [2], in [3], in assay [4], in assay [19] and in assay [5] was inactive. The compound was called inactive in [6], in [14] and in assay [15]. For the same compound, the concentration at half-maximal activity (AC50) was 81.7 µM (active) in [7]; 33.4 µM (active) in assay [8]; 59.3 µM (active) in [10]; 54.6 µM (active) in assay [11]; 24.1 µM (active) in [12]; 30.1 µM (active) in [13]. In assay [16], the AC50 is 28.5 µM (active).
With `Cc1nc(N(C)C)nc(OC(=O)N(C)C)c1C`, the result in assay [1], in assay [2], in assay [3], in [4], in [19] and in [6] was inactive. The compound was classed as inactive in assay [7], in assay [8], in assay [10], in assay [11], in [12] and in assay [13]. The compound was classed as inactive in assay [14] and in [15].

The values above are taken from PubChem BioAssay (EPA / NIEHS).
